Assay outcomes as filed in PubChem.
Yeast superoxide = caloric restriction mimetics inhibiting age-related superoxide in yeast; hit rate 0.18% among 330,000; AID 2690; S. cerevisiae aged cells, superoxide DHE fluorescence; active compounds read low; superoxide response (% of plate mean), % at 10 µM;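 active means superoxide response under a set limit, about three screen SD below normal, cut at about 65% in these data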;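 further: yeast aged for seven days with compound at 30 °C before DHE staining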
HDAC3 inhib = blocks human histone deacetylase 3 | O15379 | recombinant HDAC3, fluorogenic peptide/trypsin coupled, fluorescence | inhibition, % at 8.3 µM | hit rate 0.15% among 320,000 | AID 2718; in the data active means inhibition above about 26%, passing the limit was not always enough
HIF activator = HIF pathway transcriptional activation. activation, % at 7.5 µM (by protocol). hit rate 0.32% among 300,000. U2OS HRE-luciferase reporter, luminescence; normalized: DMSO 0%, desferrioxamine 100%;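 active means mean activation of at least 10% of the iron chelator positive control signal, with at least half of replicates also reaching 10%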
LANA-H2B inh = blocks KSHV LANA binding to histone H2A/H2B; Q9QR71; cell-free LANA-H2A/H2B peptide, fluorescence polarization; inhibition, % (concentration not given with the values); hit rate 0.6% among 320,000; AID 2629; in the data active means inhibition mostly above about 10%, no sharp cut-off; inactive means mostly below about 6.7%
Target sequence (Q9QR71 whole entry, looked up): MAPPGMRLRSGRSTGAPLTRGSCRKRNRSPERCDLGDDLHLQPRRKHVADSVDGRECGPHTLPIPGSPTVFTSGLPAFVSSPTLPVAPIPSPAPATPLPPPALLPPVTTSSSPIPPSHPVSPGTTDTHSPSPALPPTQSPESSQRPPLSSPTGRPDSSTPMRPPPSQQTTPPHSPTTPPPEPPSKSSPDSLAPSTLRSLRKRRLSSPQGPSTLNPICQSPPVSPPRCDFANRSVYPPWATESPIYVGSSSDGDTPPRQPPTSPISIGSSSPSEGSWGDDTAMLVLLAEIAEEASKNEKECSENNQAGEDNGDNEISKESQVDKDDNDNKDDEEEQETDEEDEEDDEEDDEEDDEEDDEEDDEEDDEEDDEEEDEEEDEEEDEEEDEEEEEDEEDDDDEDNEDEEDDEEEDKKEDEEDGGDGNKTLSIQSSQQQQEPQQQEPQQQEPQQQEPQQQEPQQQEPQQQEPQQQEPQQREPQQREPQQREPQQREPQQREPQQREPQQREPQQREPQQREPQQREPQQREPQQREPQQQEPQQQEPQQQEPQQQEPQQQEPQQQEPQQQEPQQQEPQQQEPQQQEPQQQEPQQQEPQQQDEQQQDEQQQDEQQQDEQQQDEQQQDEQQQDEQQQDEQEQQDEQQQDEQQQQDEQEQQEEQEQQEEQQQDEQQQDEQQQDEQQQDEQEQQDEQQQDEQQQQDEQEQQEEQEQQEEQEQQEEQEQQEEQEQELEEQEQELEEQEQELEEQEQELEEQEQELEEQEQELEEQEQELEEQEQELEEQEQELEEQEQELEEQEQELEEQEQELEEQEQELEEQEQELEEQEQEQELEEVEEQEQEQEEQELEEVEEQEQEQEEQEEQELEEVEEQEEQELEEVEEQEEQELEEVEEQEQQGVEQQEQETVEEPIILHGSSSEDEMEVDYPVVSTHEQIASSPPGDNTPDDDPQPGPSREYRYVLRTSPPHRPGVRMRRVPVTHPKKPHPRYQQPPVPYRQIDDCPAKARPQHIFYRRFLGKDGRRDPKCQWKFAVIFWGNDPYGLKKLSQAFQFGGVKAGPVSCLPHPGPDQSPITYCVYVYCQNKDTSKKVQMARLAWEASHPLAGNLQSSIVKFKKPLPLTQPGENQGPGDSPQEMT
Hits are given with their value; 0 = inactive; ? = inconclusive; - = no result given; + = active, no number. Hits are enriched below; roughly 1.2% of the tested compounds scored in any of these assays.

SMILES | Yeast superoxide | HDAC3 inhib | HIF activator | LANA-H2B inh
Cc1ccccc1NS(=O)(=O)c1ccc(C(=O)NCC(c2ccco2)N(C)C)cc1 (stereo unspecified) | 0 | 0 | 0 | 19.6
COc1ccc(C2NC(=S)NC3=C2CCCC3=C2SCCS2)cc1 (stereo unspecified) | 0 | ? | 235 | 0
COc1cc(C(=O)N/N=C/c2coc3ccc(Cl)cc3c2=O)ccc1O | 0 | 96 | 0 | 0
COc1cc(C(=O)Oc2ccccc2/C=N/NC(=O)c2ccc(Cl)cc2)cc(OC)c1OC | 0 | 0 | 71 | 0
CC(=O)Nc1cccc(C2=CC(c3ccco3)n3ncnc3N2)c1 (stereo unspecified) | 0 | 0 | 0 | 30
CCCCn1nc(-c2ccccc2)c2nc3ccccc3nc21 | 0 | 0 | 0 | 25.1
Cc1ccc2c(c1)N(C(=O)CCC(=O)N1CCC(C(N)=O)CC1)CCO2 | 0 | 0 | 0 | 0
CCN(CC)CCNC(=O)c1ccc(NC(=O)C2CC(=O)N(c3ccc4c(c3)OCCO4)C2)cc1 (stereo unspecified) | 0 | 0 | 0 | 61.2
COc1ccc2c(c1)CCCC21NC(=O)N(CC(=O)NCc2cccs2)C1=O (stereo unspecified) | 0 | 0 | - | 0
COc1ccc(N2CC(C(=O)Nc3nnc(SCC(=O)NCC4CCCO4)s3)CC2=O)cc1 (stereo unspecified) | 0 | 0 | 0 | 34.4
OCCCc1nc2n(n1)C(c1ccccc1)C=C(c1ccc(F)cc1)N2 (stereo unspecified) | 0 | 0 | 0 | 0
CN1CCCN(Cc2nc(-c3cccc(C(F)(F)F)c3)no2)CC1 | 0 | 0 | 0 | 0
CCN(CC(=O)Nc1ccc(OC)cc1)C(=O)CSCC(=O)Nc1ccc(C)cc1 | 0 | 0 | 0 | 0
COc1cc(OC)cc(C(C)=O)c1 | 0 | 0 | 0 | 20.5
CCCCCCN1C=CC=C/C1=C/C=C(C#N)C#N | 0 | 0 | ? | 10.3
CC(C)c1ccc(NC(=O)[C@H]2CSCN2C(=O)[C@@H]2CCC(=O)N2)cc1 | 0 | 0 | 0 | 0
CCOc1ccc(NC(=O)COC(=O)CCN2C(=O)C3CC=CCC3C2=O)cc1OCC (stereo unspecified) | 0 | 0 | - | 40.2
CC(C)(C)C(=O)N1N=C(c2ccc(NS(C)(=O)=O)cc2)CC1c1cccs1 (stereo unspecified) | 0 | 0 | 0 | 0
N=C(N)c1ccc(OCCCCCOc2ccc(C(=N)N)cc2)cc1 | 0 | 61 | 0 | 0
O=C(Cn1cnc2ccccc21)N/N=C/c1cccnc1 | 0 | 0 | 0 | 0
CCc1noc(C)c1C(=O)Nc1nc(-c2cc(OC)ccc2OC)cs1 | 0 | 0 | 0 | 0
COCCC(=O)N1CCC(Oc2ccc(C(=O)N3CCCC(OC)C3)cc2)CC1 (stereo unspecified) | 0 | - | 0 | -
CC1CCN(S(=O)(=O)c2ccc(NC(=O)Cc3ccc(S(=O)(=O)N4CCOCC4)s3)cc2)CC1 | 0 | 0 | 0 | +
COc1ccc(O)c(/C=N/NC(=S)Nc2cccc(S(=O)(=O)N(C)C)c2)c1 | 0 | 0 | 42 | 0
COc1ccc(S(=O)(=O)N2CCCC2)cc1OC | 0 | 0 | 0 | 0
SMILES | Yeast superoxide | HDAC3 inhib | HIF activator | LANA-H2B inh
CCN(CC)/C(Sc1ccccc1)=C(\C(Cl)=C(Cl)Cl)[N+](=O)[O-] | 0 | 0 | 0 | 69.6
COc1ccc2c(c1)-c1nc(NC(=O)c3ccco3)sc1CC2 | 0 | 0 | 9.9 | 0
C#CCNC(=O)C1=C[C@H](c2coc3ccccc3c2=O)C[C@H](OCc2ccc(CO)cc2)O1 | 0 | 0 | 0 | 0
CCC(C(=O)O)P(=O)(c1ccc(Cl)cc1)c1ccc(Cl)cc1 (stereo unspecified) | 0 | 0 | 0 | 13
COC(C/C=C\[C@@H](O)COCc1ccccc1)OC | - | - | 0 | -
COc1ccc(OCCCC(=O)OCC(=O)Nc2sccc2C(N)=O)cc1 | 0 | - | 0 | -
COCCN(C(=S)Nc1ccccc1OC)C(C)c1cccs1 (stereo unspecified) | 0 | 0 | 0 | 0
O=C(O)CCn1c(=O)c2ccccc2c2ccccc2c1=O | 0 | 0 | 0 | 0
CC(=O)N1CC(=O)N=C1SCC(=O)Nc1nc(C)c(-c2ccccc2)s1 | 0 | 25.8 | 0 | 0
C/C(=N\NC(=O)c1ccc(F)cc1)c1ccccn1 | 0 | 0 | 0 | 0
O=C1NC(=O)/C(=C/c2ccc(OS(=O)(=O)c3ccc(F)cc3F)cc2)N1 | 0 | 0 | 41.1 | 0
CN(c1ccc(C(=O)NC2CCCCC2)cc1)S(=O)(=O)c1ccccc1 | 0 | 0 | 0 | 0
O=C(Cn1ncc2c3ccccc3n(Cc3ccccc3F)c2c1=O)NCCCN1CCCC1=O | 0 | 0 | 0 | 0
O=C(CCn1cnc2ccccc21)N/N=C/c1ccccc1O | 0 | 0 | 0 | 0
